Read-outs that look alike come from different tables or passages of the source.
Legend:
CDK8 = details: concentration: 1 μM, replicates: in singlicate; n = 1
CDK9 = details: concentration: 1 μM, replicates: in singlicate; n = 1
CDKL1 = details: concentration: 1 μM, replicates: in singlicate; n = 1
CDKL2 = details: concentration: 1 μM, replicates: in singlicate; n = 1
CDKL3 = details: concentration: 1 μM, replicates: in singlicate; n = 1
CDKL5 = details: concentration: 1 μM, replicates: in singlicate; n = 1
CHEK1 = details: concentration: 1 μM, replicates: in singlicate; n = 1
CHEK2 = details: concentration: 1 μM, replicates: in singlicate; n = 1
CIT = details: n = 1
CLK1 = details: concentration: 1 μM, replicates: in singlicate; n = 1
[1] = concentration: 1 μM, replicates: in singlicate
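Also: KINOMEscan kinase panel screen.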

| SMILES | %Inh (CDK8) [%] | %Inh (CDK9) [%] | %Inh (CDKL1) [%] | %Inh (CDKL2) [%] | %Inh (CDKL3) [%] | %Inh (CDKL5) [%] | %Inh (CHEK1) [%] | %Inh (CHEK2) [%] | %Inh (CIT; [1]) [%] | %Inh (CLK1) [%] | %Inh (CIT; 1 µM) [%] |
| --- | --- | --- | --- | --- | --- | --- | --- | --- | --- | --- | --- |
| COc1cc(Nc2nccc(-c3c(-c4cccc(NC(=O)c5c(F)cccc5F)c4)nn4ncccc34)n2)cc(OC)c1OC [GSK327238] | 4 | 0 | 20 | 13 | 62 | 10 | 0 | 14 | 71 | 23 |  |
| COc1cc(Nc2nccc(-c3c(-c4cccc(NC(=O)c5c(F)cccc5F)c4)nn4ccccc34)n2)cc(OC)c1OC [GSK323521] | 90 | 0 | 6 | 0 | 13 | 2 | 30 | 0 | 20 | 30 |  |
| CN1CCN(CCCNc2nccc(-c3c(-c4ccc(F)cc4)nn4cc(C(F)(F)F)ccc34)n2)CC1 [GW621581] | 19 | 0 | 0 | 21 | 0 | 0 | 10 | 0 | 71 | 21 |  |
| Nc1ncc(-c2ccc3nccc(-c4ccncc4)c3c2)cc1S(=O)(=O)N1CCOCC1 [GSK1627798] | 4 | 0 | 0 | 4 | 0 | 0 | 0 | 0 | 7 | 63 |  |
| COc1cc(Nc2nccc(N3CCC(NC(=O)Nc4cccc(C(C)=O)c4)C3)n2)cc(OC)c1OC (centres unmarked) [GSK1379753] | 27 | 0 | 17 | 46 | 0 | 0 | 0 | 0 | 11 | 16 |  |
| O=C(Nc1ccccc1F)NC1CCN(c2ccnc(Nc3ccc(F)cc3)n2)CC1 [GSK1379800] | 51 | 0 | 0 | 17 | 0 | 0 | 0 | 0 | 0 | 9 |  |
| C[C@@H]1CC[C@@H](C(=O)Nc2ccccc2)CN1c1cc(-c2ccc3c(N)n[nH]c3c2)nc(N)n1 [GSK2286062] | 19 | 4 | 0 | 7 | 0 | 0 | 0 | 26 | 8 | 14 |  |
| Cc1ccc(C(=O)Nc2ccc(Nc3ccnc4cc(-c5nccs5)ccc34)cc2O)cc1.Cl [GW494702] | 23 | 0 | 0 | 28 | 2 | 0 | 4 | 33 | 36 | 1 |  |
| c1ccc(Oc2ccc(Nc3ccnc4cc(-c5ccc(CNCCN6CCOCC6)o5)ccc34)cc2)nc1 [GW567145] | 55 | 0 | 2 | 9 | 0 | 0 | 0 | 90.6 | 7 | 17 |  |
| Nc1n[nH]c2cnc(-c3ccccc3)cc12 [SB-642124] | 0 | 53 | 1 | 58 | 0 | 0 | 0 | 0 | 19 | 69 |  |
| O=c1[nH]cc(-c2ccc(N3CCOCC3)cc2)c2sc(-c3cn[nH]c3)cc12 [GSK2276055] | 0 | 71 | 11 | 0 | 0 | 0 | 0 | 14 | 92.1 | 90 |  |
| O=C(Nc1cccc(-c2nn3ncccc3c2-c2ccnc(Nc3ccccc3)n2)c1)c1c(F)cccc1F [GSK198271] | 0 | 4 | 3 | 30 | 0 | 6 | 5 | 0 | 29 | 27 |  |
| O=C(Nc1n[nH]c2nc(-c3ccc(O)cc3)ccc12)C1CC1 [SB-710363] | 0 | 36 | 39 | 96.6 | 44 | 41 | 0 | 4 | 29 | 15 |  |
| COC(=O)Nc1nc2ccc(Oc3ccc(NC(=O)Nc4cc(C(F)(F)F)ccc4F)cc3)cc2n1C.Cl [GW692089] | 77 | 0 | 2 | 40 | 0 | 0 | 0 | 58 | 100 | 7 |  |
| FC(F)(F)c1ccc(/C=C/c2cncnc2Nc2ccc3[nH]c(Cc4ccccc4)nc3c2)cc1 [GW709199] | 64 | 0 | 42 | 38 | 0 | 0 | 0 | 18 | 55 | 23 |  |
| C[C@@H](Oc1cc(-n2cnc3cc(-c4ccnc(NCCS(C)(=O)=O)c4)ccc32)sc1C(N)=O)c1ccccc1Cl [GSK907232] | 0 | 11 | 4 | 12 | 0 | 0 | 0 | 0 | 36 | 67 |  |

| SMILES | %Inh (CDK8) [%] | %Inh (CDK9) [%] | %Inh (CDKL1) [%] | %Inh (CDKL2) [%] | %Inh (CDKL3) [%] | %Inh (CDKL5) [%] | %Inh (CHEK1) [%] | %Inh (CHEK2) [%] | %Inh (CIT; [1]) [%] | %Inh (CLK1) [%] | %Inh (CIT; 1 µM) [%] |
| --- | --- | --- | --- | --- | --- | --- | --- | --- | --- | --- | --- |
| COc1cc(Nc2ncc3c(C)nc(-c4cc5ccccc5[nH]4)n3n2)cc(OC)c1OC [GW869516] | 44 | 0 | 46 | 1 | 8 | 0 | 0 | 0 | 100 | 88 |  |
| COc1cc(Nc2nccc(N3CCC(NC(=O)c4cc5ccccc5s4)C3)n2)cc(OC)c1OC (centres unmarked) [GSK1379760] | 38 | 5 | 11 | 43 | 13 | 1 | 0 | 16 | 0 | 4 |  |
| COc1ccc(Nc2nccc(NCCNC(=O)c3cc4ccccc4s3)n2)cc1 [GSK1379896] | 15 | 0 | 0 | 23 | 0 | 0 | 0 | 0 | 5 | 20 |  |
| O=C(NC1CCN(c2ccnc(Nc3ccc(F)cc3)n2)C1)c1cc2ccccc2s1 (centres unmarked) [GSK1379716] | 52 | 6 | 0 | 40 | 0 | 5 | 0 | 38 | 33 | 29 |  |
| c1ccc(-c2n[nH]cc2Nc2ccnc3ccccc23)nc1 [GW694077] | 30 | 0 | 3 | 31 | 0 | 0 | 0 | 18 | 61 | 98.2 |  |
| NCCCC(NC(=O)c1cc(Br)c(-c2ccnc3[nH]ccc23)s1)c1ccccc1.O=C(O)C(F)(F)F.O=C(O)C(F)(F)F (centres unmarked) [GSK1287544] | 27 | 4 | 0 | 40 | 0 | 0 | 0 | 0 | 90 | 51 |  |
| CC(C)(C)c1ccc2nccc(Nc3cccc(O)c3)c2c1 [GW856795] | 68 | 0 | 8 | 0 | 19 | 0 | 74 | 0 | 21 | 17 |  |
| CCn1c(-c2nonc2N)nc2c(C#CC(C)(C)O)ncc(OCCCCN)c21.O=C(O)C(F)(F)F.O=C(O)C(F)(F)F [GSK507274] | 0 | 0 | 0 | 53 | 0 | 10 | 2 | 0 |  | 21 | 100 |
| Cl.c1ccc(-c2ccc3c(Nc4ccc5[nH]ccc5c4)ccnc3c2)nc1 [GW440138] | 45 | 0 | 0 | 7 | 0 | 0 | 0 | 34 | 0 | 20 |  |
| Cn1cc(-c2ccc3c(c2)CCN3C(=O)Cc2cccc(F)c2)c2c(N)ncnc21 [GSK2603358] | 97.8 | 7 | 6 | 43 | 0 | 0 | 5 | 0 | 20 | 18 |  |
| Cl.c1ccc(-c2ccc3c(Nc4ccc5[nH]ncc5c4)ccnc3c2)nc1 [GW440137] | 26 | 11 | 7 | 40 | 0 | 0 | 0 | 14 | 11 | 48 |  |
| CCCCc1nn2ncccc2c1-c1ccnc(Nc2ccc(N3CCN(C)CC3)cc2)n1 [GW684941] | 26 | 0 | 22 | 99.3 | 66 | 0 | 0 | 13 | 30 | 8 |  |
| COCCOCCOc1cc2ncc3c4ccc(C#N)cc4[nH]c3c2cc1OC | 1 | 0 | 56 | 7 | 0 | 0 | 55 | 57 | 98.2 | 84 |  |
| COc1ccc(CNC(=O)NC2CCN(c3ccnc(Nc4ccc(F)cc4)n3)CC2)cc1 [GSK1379788] | 45 | 0 | 9 | 22 | 0 | 0 | 0 | 34 | 28 | 13 |  |
| Fc1ccc(-c2ncn(C3CCNCC3)c2-c2ccnc(Oc3ccc(-c4ccccc4)cc3)n2)cc1 [SB-245391] | 92.8 | 12 | 28 | 0 | 32 | 0 | 0 | 0 | 98.9 | 21 |  |
| Cc1occc1-c1ncc(OC[C@@H](N)Cc2c[nH]c3ccccc23)cc1-c1ccc2[nH]nc(C)c2c1.O=C(O)C(F)(F)F [GSK682037] | 25 | 22 | 11 | 43 | 0 | 0 | 0 | 0 | 99.1 | 32 |  |

— paper PMC5540273 (PLoS ONE, 2017)
